The results in this text go back to PubChem BioAssay AID1347430 (National Center for Advancing Translational Sciences (NCATS), 2020).

About 130 (0.14%) of roughly 91,000 compounds were called active. A call without a number means that no potency is given here. About 3% were inconclusive and are not listed. The sample holds actives, similar compounds and a random draw of the others, so the mix is not that of the screen. The call rests on the fitted dose curve; in most records, active means well fitted inhibition curve with a large enough effect; inconclusive means small, poorly fitted or top-dose-only effect; inactive means flat fitted curve, though single readings scatter.
Potency means the concentration at half of the fitted maximal effect.

This test concerns Uracil-DNA glycosylase. In words: Primary qHTS assay for inhibitors of Activation Induced Cytidine Deaminase (AID): UDG Counterscreen signal. Further: nearly all actives have a fitted effect of over 65% in size. To be noted: FRET deamination/UDG coupled assay, UDG read, 4 h; series mostly up to 115 µM. An excerpt: Assay Provider (PI) Patricia Gearhart Ph.D.
National Institute on Aging
National Institute of Health (NIH), Bethesda, MD
Assay Provider (PI) Rahul Kohli Ph.D.
Perelman School of Medicine
University of Pennsylvania, Philadelphia, PA
Activation-Induced Deaminase (AID) is a cytosine deaminase which converts cytosine into uracil within stretches of ssDNA. The presence of uracil in DNA initiates a cascade of mutagenic DNA repair to introduce point mutations and DNA double strand breaks. Specific targeting of AID to the immunoglobulin heavy chain loci (Igh) promotes mutagenesis in the antibody variable region for somatic hypermutation (SHM) or switch regions leading to class switch recombination (CSR). However, AID also plays a role in accumulating unnecessary mutations across the genome. Mis-targeting of AID results in the initiation of tumor development and leads to greater drug resistance among cancer cells when continually expressed. To identify an AID inhibitor, a small molecule library will be screened in collaboration with NCATS core facility at NIH. To confirm biological function, inhibitors will be examined in an in vitro murine B-cell activation assay and subsequent secondary validation screens. Top molecules will be further screened to identify inhibitory efficacy against a wild type primary splenocytes assay. Using these approaches, we hope to identify a small molecule with great efficacy and low toxicity for use as a molecular probe to further characterize AID's intricacies, or even as a therapeutic.
A FRET based analysis of cytosine deamination, was developed to identify potential inhibitors of AID catalytic activity. This screen has two signal output, Read 1 evaluates the AID inhibition response. The second readout (Read 2) evaluates UDG response and is uses as a counterscreen to exclude false positive inhibitors. Inhibition in AID and inactivity in the UDG signal is the desired outcome for this assay.
SEQUENCE No. (e.g., 1, 2, 3, etc.); […] (e.g., Cells, Incubation, Reagent, etc.); VALUE; DESCRIPTION
1a; Reagent; 3 uL; [4/3x] 1 uM AID/2.67 U/mL UDG
1b; Reagent; 3 uL; 2 U/mL UDG
1c; Reagent; 3 uL; 1 uM AID
2a; Compound; 46 nL; Follow-up plates (0.64 uM - 10 mM)
2b; Control; 46 nL; ATA ([…] - 10 mM)
3; Time; 10 min; incubation at room temperature
5; Time; 4 hr; incubation at room temperature
6; Reagent; 4 uL; [2x] 250 mM NaOH
7; Time; 15 sec; centrifuge at 1000 rpm
8; Time; 30 min; incubation at room temperature
9a; Detection; fluorescence (Read 1: AID); EnVision (PerkinElmer) plate reader, 540 excitation and 590 emission filters
9b; Detection; fluorescence (Read 2: UDG); EnVision (PerkinElmer) plate reader, 560 excitation and 665 emission filters
NOTES (numbers refer to sequence above)
1a; Reagents were dispensed in a medium-binding black solid-bottom Greiner plates (789176F) using a BioRptr liquid dispenser. Dispense 3 uL of [4/3x] 1 uM AID (provided by Kohli lab) and [4/3x] 2 U/mL UDG (NEB M0280L) into columns 1, 2, 5 to 48.
1b; Dispense 3 uL of [4/3x] 2 U/mL UDG into column 3.
1c; Dispense 3 uL of [4/3x] 1 uM AID into column 4.
2a; Compound (7-points [uM] (0.64; 3.2; 16; 80; 400; 2,000; 10,000; 20,000) double pin-transferred (Dip Factor = 2) using the Kalypsys (Wako USA) pintool equipped with a 1536 pinhead for a final concentration range of 7.32 nM - 114 uM.
2b; 10 mM Aurintricarboxylic Acid (Sigma A1895) (ATA, 8-point, n = 2, 1:2.5 dilution in column 2) double pin-transferred (Dip Factor = 2) using the Kalypsys (Wako USA) pintool equipped with a 1536 pinhead for a [final] range of 186 nM - 114 uM.
3; Room temperature incubation.
4; Dispense 1 uL of substrate mixture from the Kohli lab [4x] […] DJC20 and [4x] 250 nM DJC23 into columns 1 to 48 .
5; Room temperature incubation.
6; Dispense 4 uL of substrate mixture [2x] 250 mM NaOH into columns 1 to 48.
7; Centrifugation step to remove bubbles.
8; Room temperature incubation
9a; Fluorescence signal (column label AID) was read using the EnVision plate reader. […]
(qHTS replaces the single test concentration by a dilution series.)
As to `O=C(O)c1ccc(Nc2nc(-c3ccc4ccccc4c3)cs2)cc1O`, the Potency entry is “inactive”.

On to `O=C(COc1cc(Cl)c(Cl)cc1Cl)Nc1ccc2oc(-c3ccncc3)nc2c1`, for which the Potency entry is “inactive”.

Turning to `COc1ccc(NC(NC(=O)C(C)C)C(Cl)(Cl)Cl)cc1` (stereo not given), the Potency entry is “inactive”.

Turning to `O=S(=O)(Cc1nnnn1-c1ccccc1)c1ccccc1`, the Potency entry is “inactive”.

Regarding `Cc1cccc(NS(=O)(=O)c2ccc(C)c(C(=O)NCC(c3ccccc3)N(C)C)c2)c1` (stereo not given), the Potency entry is “inactive”.

As to `CN(Cc1ccsc1)C(=O)CCc1cccs1`, the Potency entry was “inactive”.

`Cc1cccc(C(=O)Nc2ccc3nsnc3c2)c1`: the Potency result was “inactive”.

In the case of `COc1cc(SC)ccc1C(=O)Oc1cccc(F)c1`, the Potency entry is “inactive”.

Turning to `COc1ccccc1C(=O)Nc1ccc(O)c(-c2nc3ccccc3o2)c1`, the Potency result was “inactive”.

`CCCCc1c/c(=N\O)oc2cc3occ(C)c3cc12`: the Potency entry was “inactive”.

Consider `COCC(C)n1c(COc2ccccc2F)nnc1SCC(C)C` (stereo not given), for which the Potency result was “inactive”.

Consider `CCOc1cc(C#N)ccc1OC(C)C(=O)c1ccc(OC)cc1` (stereo not given), for which the Potency entry was “inactive”.

Turning to `CCN1CCC(CNC(=O)c2cc(C)nc3cc(F)ccc23)CC1`, the Potency entry was “inactive”.

On to `CCC(NC(=O)C1CC1)c1ccccc1` (stereo not given), for which the Potency result is “inactive”.

On to `CN(/C=C/[N+](=O)[O-])c1ccccc1`, for which the Potency entry was “inactive”.

On to `CC(C)(C(=O)Nc1ccc(F)c(NC(=O)C2CC2)c1)c1ccccc1`, for which the Potency entry was “inactive”.

In the case of `Cc1ccccc1NC(=O)/C(C#N)=C/c1ccc(OC(=O)c2ccccc2)cc1`, the Potency entry was “inactive”.

Consider `CN(Cc1ccc2c(c1)OCCO2)CC(O)COc1ccccc1C(C)(C)C` (stereo not given), for which the Potency result was “inactive”.

For the molecule `CC(=O)c1c(C)[nH]c(C(=O)OCC(=O)Nc2ccc(Br)c(C)c2)c1C`, the Potency entry is “inactive”.

Regarding `CCCCCCCCOC(=O)/C(C#N)=C/c1ccc(-c2cccc(C(F)(F)F)c2)o1`, the Potency result is “inactive”.

In the case of `Cc1cc(C)c2c(c1)/C(=N/Nc1nc3ccccc3[nH]1)CCC2`, the Potency result was “inactive”.

As for `O=C(NCc1cccc(OC(F)F)c1)c1ccccc1-n1cnnn1`, the Potency entry was “inactive”.

As to `COc1ccc2c(c1)c(N1CCCC1=O)c(C(=O)Nc1ccc(OC)c(Cl)c1)n2C`, the Potency entry was “inactive”.

With `NCCOc1cccc(C(F)(F)F)c1`, the Potency entry was “inactive”.

As to `COc1ccc(C(=O)/C(C#N)=C\c2ccccc2OC(F)F)cc1`, the Potency entry was “inactive”.

For the molecule `Cc1cc2nc(-c3ccccc3)c(-c3ccccc3)nc2cc1C`, the Potency entry is “inactive”.

For `CCC(C)Nc1oc(-c2ccc(COc3ccc(Cl)cc3)o2)nc1C#N` (stereo not given), the Potency result was “inactive”.

In the case of `COC(=O)c1c(C)[nH]c(C(=O)CSc2nncs2)c1C`, the Potency entry is “inactive”.

Regarding `COc1ccc(NS(=O)(=O)c2ccc(N3C(=O)C(C)CS3(=O)=O)cc2)cc1Cl` (stereo not given), the Potency entry is “inactive”.

Turning to `O=C(c1ccn(COc2ccccc2)n1)N1CCN(Cc2ccc(Cl)cc2)CC1`, the Potency entry is “inactive”.

As to `O=C(Nc1cccc(S(=O)(=O)N2CCCC2)c1)c1n[nH]c2ccccc12`, the Potency entry was “inactive”.

Take `N#Cc1ccc(CCC(=O)NCc2ccc(F)cc2)cc1`: the Potency entry is “inactive”.

In the case of `COc1ccc(C(=O)COC(=O)C(C)Oc2ccc(F)cc2)cc1OC` (stereo not given), the Potency entry was “inactive”.

As for `CC(OC(=O)c1cc(=O)c2ccccc2o1)C(=O)Nc1cc(C(F)(F)F)ccc1Cl` (stereo not given), the Potency result was “inactive”.

As for `COCCn1c(C)cc(C(=O)C(=O)Nc2nnc(COc3cc(C)ccc3C)s2)c1C`, the Potency result is “inactive”.

In the case of `O=C(Nc1cc(C(F)(F)F)ccc1Cl)c1c(F)cccc1F`, the Potency result is “inactive”.

Consider `O=C1/C(=C/c2cccc(Br)c2)CCc2ccccc21`, for which the Potency result is “inactive”.

`CCN(Cc1cccs1)C(=O)CC1CC2CCC1C2` (stereo not given): the Potency result is “inactive”.

As for `CCc1ccc(N(CC)C(=O)CCn2cnc3onc(-c4ccc(F)cc4)c3c2=O)cc1`, the Potency was 89.1 µM (active).

With `Oc1ccc(Cl)cc1C=NCc1ccc(F)cc1Cl`, the Potency result was “inactive”.

In the case of `CC(C)(C)C(=O)Nc1ccc(-c2csc(N)n2)cc1`, the Potency entry was “inactive”.

For `CC1CCC(NC(=O)/C=C/c2ccc(C(=O)NC3CC3)cc2)CC1` (stereo not given), the Potency entry is “inactive”.

For the molecule `CN(/C=C/C(=O)C(F)(F)F)C1(c2ccccc2Cl)CCCCC1=O` (stereo not given), the Potency entry is “inactive”.

As for `CC(C)CNC(=O)CSc1nnc(COc2ccccc2Cl)o1`, the Potency entry is “inactive”.

Turning to `Cc1[nH]c2ccccc2c1C(=O)C(C)Sc1nnnn1C1CCCC1` (stereo not given), the Potency result is “inactive”.

Turning to `N#Cc1ccc(CNc2cc(Cl)ccc2Cl)cc1`, the Potency entry is “inactive”.

Take `O=C(NCc1ccc2c(c1)OCO2)c1cccc(N2CCCN(Cc3ccc(F)cc3)C2=O)c1`: the Potency result was “inactive”.

Turning to `COc1ccccc1Cc1nc2ccccc2nc1SCC(=O)N1CCCc2ccccc21`, the Potency is 89.1 µM (active).

For `O=C(CCc1ncc(-c2ccc(F)cc2)o1)NCc1ccc(OC(F)F)cc1`, the Potency entry is “inactive”.

As to `N#Cc1ccccc1-n1ccnc1`, the Potency entry was “inactive”.

Turning to `Cc1ccc2cccc(NC(=O)c3ccccc3C)c2n1`, the Potency result was “inactive”.

Turning to `CNC(=O)c1ccc2c(c1)CCCN2C(=O)c1ccc(Cl)cc1`, the Potency result was “inactive”.

Consider `CCc1nnc(SCC(=O)Nc2ccc(Cl)c(Cl)c2)n1-n1cccc1`, for which the Potency entry is “inactive”.

On to `CC(C)(C)c1nc2cc(NC(=O)c3ccc[nH]c3=O)ccc2o1`, for which the Potency result is “inactive”.

Regarding `CCCC/C=N/NC(=O)CCCCCCCCCCC`, the Potency entry is “inactive”.

In the case of `COC(=O)CNC(=O)/C(C)=C/c1ccccc1`, the Potency result is “inactive”.

For `O=C(NC1C2CC3CC(C2)CC1C3)c1cccc(Br)c1` (stereo not given), the Potency result is “inactive”.

For the molecule `CCc1ccc(Sc2cc(C(=O)NC3CCCC3)c3ccccc3n2)cc1`, the Potency result is “inactive”.

As for `COc1ccc(CCN2CNc3c(c(=O)[nH]c(=O)n3-c3ccccc3Cl)C2)cc1OC`, the Potency entry is “inactive”.

Consider `N#Cc1cccc(C(=O)OCc2cccnc2)c1`, for which the Potency entry is “inactive”.
